Source: PubChem BioAssay AID2544 (Sanford-Burnham Center for Chemical Genomics, 2010)
The whole screen tested about 330,000 compounds, of which about 390 (0.12%) were called active. This is one part of a sample in which actives are shown more often than they occur. Values without a mark were called inactive.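 The calls were made as follows: active = inhibition reaching a set limit with compound at 10 µM in the primary screen (cut at about 35% in these data); inactive = the rest.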

target: Intestinal-type alkaline phosphatase (Homo sapiens) (UniProt P09923); assay: human IAP inhibitors, primary screen, biochemical, luminescence, uHTS (AID 2544); conditions: purified IAP, CDP-Star luminescence, 30 min; at 10 µM; stronger effect = higher value;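 also: plate controls were DMSO wells with enzyme for no effect and no-enzyme buffer wells for full effect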
Sequence (P09923 whole entry, looked up): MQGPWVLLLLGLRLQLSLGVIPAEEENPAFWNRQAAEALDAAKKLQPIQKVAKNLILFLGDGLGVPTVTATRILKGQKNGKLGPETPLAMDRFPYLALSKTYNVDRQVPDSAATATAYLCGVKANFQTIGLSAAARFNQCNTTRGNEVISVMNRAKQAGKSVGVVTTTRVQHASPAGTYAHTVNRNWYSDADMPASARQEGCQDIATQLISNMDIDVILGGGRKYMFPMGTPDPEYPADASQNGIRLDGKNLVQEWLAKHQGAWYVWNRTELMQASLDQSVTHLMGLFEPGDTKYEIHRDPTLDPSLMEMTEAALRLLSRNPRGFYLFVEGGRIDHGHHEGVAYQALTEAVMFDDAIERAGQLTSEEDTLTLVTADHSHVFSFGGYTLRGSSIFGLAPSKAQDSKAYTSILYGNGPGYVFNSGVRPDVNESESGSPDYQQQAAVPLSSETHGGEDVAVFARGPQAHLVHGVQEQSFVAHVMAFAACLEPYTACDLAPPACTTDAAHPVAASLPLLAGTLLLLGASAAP

With COc1ccccc1N=Nc1c(O)[nH]c(=S)[nH]c1=O as the compound, how does the inhibition read?
The inhibition was 37.5% (active).

COc1ccc(NC(=O)c2cn(CCC#N)nc2-c2ccc([N+](=O)[O-])cc2)cc1 was tested. Which inhibition did it give?
Its inhibition is 1.2%.

With CCOCCc1c(O)[nH]c(=S)[nH]c1=O as the compound, how does the inhibition read?
Its inhibition is 7.2%.

O=C(OCCN1CCOCC1)C1(c2ccccc2)CCCC1 was tested. Which inhibition did it give?
Its inhibition is -11.7%.

Which inhibition does the source give for COc1ccc(-n2c(O)c(C(C)=Nc3ccc4c(c3)CCC4)c(=O)[nH]c2=O)cc1 here?
The inhibition was -16.1%.

With CCN(CC)c1ccc([N+](=O)[O-])c2cccnc12 as the compound, how does the inhibition read?
The inhibition was 26.2%.

How did the inhibition turn out when O=C1N=c2ccccc2=C/C1=C\c1c(O)[nH]c(=S)[nH]c1=O was run?
Its inhibition is -13%.

For Cc1ccc2c(c1)=C/C(=C\c1c(O)[nH]c(=O)[nH]c1=O)C(=O)N=2, which inhibition is on record?
Its inhibition is -9.3%.

For CN(c1ccccc1)c1ccc([N+](=O)[O-])c2nonc12, which inhibition is on record?
Its inhibition is 45.8% (active).

For Cc1ccc2c(c1)C1CN(C)CCC1N2C(=O)Cn1nnc(-c2ccccc2F)n1 (stereo not given), which inhibition is on record?
Its inhibition is -5.5%.
